Bioassay records from PubChem.
JMJD2A Tudor – qHTS Assay for Inhibitors of JMJD2A-Tudor Domain; Lysine-specific demethylase 4A (Homo sapiens), O75164; AlphaScreen JMJD2A-Tudor / H3K4me3 peptide binding; Potency, µM (top dose mostly 114 µM), usual class: inhibitors; hit rate 4.4% among 390,000; AID 504339, 2011; further: nearly all actives have a fitted effect of over 50% in size
HP1b binding inh – HTS for Inhibitors of HP1-beta Chromodomain Interactions with Methylated Histone Tails; Chromobox protein homolog 1 (Homo sapiens), P83916; AlphaScreen HP1-beta / biotin-H3K9me3 peptide binding; Potency, µM (doses to about 114 µM), actives largely listed as inhibitors; hit rate 0.56% among 390,000; further: nearly all actives have a fitted effect of over 70% in size
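AlphaScreen: HP1-beta (50 nM) preformed 30 min with biotin-H3(1-18)K9me3 peptide (50 nM) in PBS pH 7.4, 0.01% Tween-20. Compound added for 30 min at RT, then streptavidin donor/nickel chelate acceptor beads (10 ug/mL) for 30 min.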
G9a block – qHTS Assay for Inhibitors of Histone Lysine Methyltransferase G9a. Histone-lysine N-methyltransferase EHMT2 (Homo sapiens), Q96KQ7. G9a H3K9 monomethylation, AlphaScreen, 2 h. Potency, µM (doses to about 102 µM), usual class: inhibitors. hit rate 8.8% among 350,000; further: nearly all actives have a fitted effect of over 75% in size
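G9a (20 nM) preincubated 15 min RT with compounds, then 500 nM biotinylated H3K9 peptide and 20 uM SAM added; 2 h RT reaction. Monomethyl-H3K9 product detected by AlphaScreen with anti-H3K9me1 antibody, streptavidin donor and anti-rabbit IgG acceptor beads.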
L3MBTL1 inh – qHTS Assay for the Inhibitors of L3MBTL1; Lethal(3)malignant brain tumor-like protein 1 (Homo sapiens), Q9Y468; AlphaScreen L3MBTL1–H3K9me1 peptide binding; Potency, µM (series often up to 57.1 µM), most hits filed as inhibitors; hit rate 0.66% among 230,000; further: nearly all actives have a fitted effect of over 60% in size
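AlphaScreen proximity signal between nickel-chelate acceptor and streptavidin donor beads (final 10 ug/mL) reports binding of 50 nM L3MBTL1 to 75 nM biotin-H3 K9me1 peptide; complex incubated with compounds 30 min at room temperature; cefsulodin titration as control.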
Sfp inh – qHTS Assay for Inhibitors of Bacillus subtilis Sfp phosphopantetheinyl transferase (PPTase); 4'-phosphopantetheinyl transferase ffp (Bacillus subtilis), Q9F4F7; Biochemical Sfp PPTase activity, qHTS; Potency, µM, hits mostly inhibitors; hit rate 3.5% among 310,000; AID 1490, 2009;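 further: the enzyme is Sfp with the accession as filed and its product quenches rhodamine fluorescence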
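Buffer: 50 mM Hepes-Na pH 7.6, 10 mM MgCl2, 0.01% Nonidet P-40, 0.01% BSA. Enzyme 15 nM, pre-exposed to compound 15 min; substrates then added and fluorescence change tracked over 30 min.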
BAZ2B inh – qHTS Assay for Inhibitors of BAZ2B. Bromodomain adjacent to zinc finger domain protein 2B (Homo sapiens), Q9UIF8. AlphaScreen BAZ2B-H3K14Ac peptide displacement. hit rate 4.4% among 360,000. AID 504333, 2011. Potency, µM (titrated, usually from 114 µM), usual class: inhibitors; further: nearly all actives have a fitted effect of over 60% in size
Target sequence (Q9UIF8 whole entry, looked up, the tested form may be a part): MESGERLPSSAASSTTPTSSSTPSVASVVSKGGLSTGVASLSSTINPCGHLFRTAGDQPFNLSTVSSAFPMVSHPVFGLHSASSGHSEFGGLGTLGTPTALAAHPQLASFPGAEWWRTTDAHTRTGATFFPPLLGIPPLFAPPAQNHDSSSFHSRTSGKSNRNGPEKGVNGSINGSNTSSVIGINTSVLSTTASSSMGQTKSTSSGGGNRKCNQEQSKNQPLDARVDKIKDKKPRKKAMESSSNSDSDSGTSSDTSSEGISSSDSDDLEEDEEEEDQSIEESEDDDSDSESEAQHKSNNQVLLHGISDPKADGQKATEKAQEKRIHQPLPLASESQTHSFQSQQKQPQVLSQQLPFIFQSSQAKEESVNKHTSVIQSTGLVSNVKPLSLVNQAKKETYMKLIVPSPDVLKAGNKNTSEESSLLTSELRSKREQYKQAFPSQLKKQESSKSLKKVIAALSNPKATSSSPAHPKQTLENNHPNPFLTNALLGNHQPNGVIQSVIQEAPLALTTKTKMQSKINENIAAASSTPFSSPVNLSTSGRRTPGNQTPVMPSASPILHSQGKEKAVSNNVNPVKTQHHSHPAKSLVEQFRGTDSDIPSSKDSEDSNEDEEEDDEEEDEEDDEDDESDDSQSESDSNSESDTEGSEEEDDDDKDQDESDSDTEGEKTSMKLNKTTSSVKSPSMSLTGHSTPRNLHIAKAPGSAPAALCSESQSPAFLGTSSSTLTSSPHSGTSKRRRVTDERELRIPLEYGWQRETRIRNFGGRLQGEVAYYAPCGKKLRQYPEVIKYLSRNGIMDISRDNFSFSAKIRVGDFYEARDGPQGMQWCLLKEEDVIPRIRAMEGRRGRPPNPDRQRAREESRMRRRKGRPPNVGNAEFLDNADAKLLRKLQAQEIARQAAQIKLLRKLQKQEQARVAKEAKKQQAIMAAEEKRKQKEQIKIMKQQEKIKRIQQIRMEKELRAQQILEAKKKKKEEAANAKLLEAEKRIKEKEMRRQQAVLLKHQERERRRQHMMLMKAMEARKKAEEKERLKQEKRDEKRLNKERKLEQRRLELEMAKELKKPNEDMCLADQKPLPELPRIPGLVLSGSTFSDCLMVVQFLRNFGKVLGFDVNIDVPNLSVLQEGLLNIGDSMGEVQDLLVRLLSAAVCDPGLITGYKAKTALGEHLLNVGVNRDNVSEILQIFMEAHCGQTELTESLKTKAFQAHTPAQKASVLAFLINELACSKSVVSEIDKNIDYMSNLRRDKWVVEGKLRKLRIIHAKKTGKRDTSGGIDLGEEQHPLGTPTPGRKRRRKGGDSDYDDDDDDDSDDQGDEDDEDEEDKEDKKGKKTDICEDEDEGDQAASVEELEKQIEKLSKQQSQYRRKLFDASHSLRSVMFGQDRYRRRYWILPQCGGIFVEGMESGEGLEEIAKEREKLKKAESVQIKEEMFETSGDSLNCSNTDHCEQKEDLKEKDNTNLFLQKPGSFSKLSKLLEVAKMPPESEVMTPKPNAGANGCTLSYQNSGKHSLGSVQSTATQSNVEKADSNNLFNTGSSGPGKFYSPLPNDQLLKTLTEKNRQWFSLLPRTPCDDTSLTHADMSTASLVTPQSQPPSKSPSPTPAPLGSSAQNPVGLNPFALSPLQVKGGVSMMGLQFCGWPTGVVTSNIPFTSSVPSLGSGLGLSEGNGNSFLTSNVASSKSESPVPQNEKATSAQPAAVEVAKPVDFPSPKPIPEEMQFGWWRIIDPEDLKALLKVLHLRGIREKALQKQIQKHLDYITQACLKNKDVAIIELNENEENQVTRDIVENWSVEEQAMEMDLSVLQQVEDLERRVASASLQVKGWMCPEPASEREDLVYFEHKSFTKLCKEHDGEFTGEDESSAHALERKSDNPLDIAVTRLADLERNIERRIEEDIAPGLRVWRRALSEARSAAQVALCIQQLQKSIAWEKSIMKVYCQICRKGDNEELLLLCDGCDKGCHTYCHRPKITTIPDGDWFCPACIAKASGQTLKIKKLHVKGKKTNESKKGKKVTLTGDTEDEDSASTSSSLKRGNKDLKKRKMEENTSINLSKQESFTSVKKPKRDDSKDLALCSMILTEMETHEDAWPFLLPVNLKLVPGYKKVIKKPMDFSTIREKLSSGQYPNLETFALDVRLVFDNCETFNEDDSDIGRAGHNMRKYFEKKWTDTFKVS
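AlphaScreen displacement: compounds (up to 110uM) incubated 30 min at room temperature with a preformed 50 nM BAZ2B/50 nM biotinylated H3K14Ac peptide complex in PBS pH 7.4 with Tween-20. Donor and acceptor beads at 10 ug/mL final added, 20 min light-protected before reading.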
Large screens that a line does not name were inactive; ! = repeats disagree. A selection: hits, their analogues and other compounds. The true share with any hit is near 12%. The call rests on the fitted dose curve; in most records, active means well fitted curve in the direction sought with a large enough effect; inconclusive means small, poorly fitted or top-dose-only effect, or another doubt; inactive means no such curve, though single readings can be large; an effect the other way counts as inactive or inconclusive.

O=C(NCc1cccc(F)c1F)C1CCC(=O)N(C2CCCCCC2)C1 (stereo unspecified)	none (no result: G9a block, L3MBTL1 inh)
Cc1ccc(S(=O)(=O)CCC(=O)Nc2nc(C(C)(C)C)cs2)cc1	none (no result: L3MBTL1 inh)
CCOC(=O)c1sc(NC(=O)c2sccc2C)cc1C	none (no result: L3MBTL1 inh)
CC(=O)Oc1ccc(N(C(C)=O)S(=O)(=O)c2cccs2)c2ccccc12	G9a block 12.6µM (no result: L3MBTL1 inh)
O=C(Nc1ccc2cn[nH]c2c1)c1ccccc1F	none
COc1ccc2nc(N3CCCC(C(=O)NCCCN4C(C)CCCC4C)C3)sc2c1 (stereo unspecified)	none (no result: L3MBTL1 inh)
COc1ccc2[nH]c(C(=O)O)c(NS(=O)(=O)c3ccc(OC)c(OC)c3)c2c1	JMJD2A Tudor inconclusive, G9a block inconclusive, BAZ2B inh inconclusive (no result: L3MBTL1 inh)
O=C1C(=C2CCCCC2)SC(=S)N1Cc1ccco1	JMJD2A Tudor 56µM, G9a block 35µM, L3MBTL1 inh inconclusive, Sfp inh 40µM, BAZ2B inh inconclusive
O=C1NC(=O)c2cc(Nc3ccc(F)cc3)c(Nc3ccc(F)cc3)cc21	G9a block 14µM, Sfp inh inconclusive (no result: JMJD2A Tudor, HP1b binding inh, L3MBTL1 inh, BAZ2B inh)
Cc1ccc(Nc2nc(CSc3nnc(-c4ccccc4)n3C)cs2)cc1	JMJD2A Tudor inconclusive, HP1b binding inh inconclusive, G9a block inconclusive, BAZ2B inh inconclusive
CC1CCCC(C)N1C(=O)COC(=O)CSc1ccc(C(N)=O)cc1[N+](=O)[O-] (stereo unspecified)	G9a block 45µM (no result: Sfp inh)
C/C(=N\NC(=O)c1ccncc1)c1ccc(N2CCOCC2)cc1	none (no result: Sfp inh)
Cc1nc2ccccc2n1/N=C/c1ccc([N+](=O)[O-])s1	G9a block 50µM
O=C(Cc1ccccc1)N/N=C/C=C/c1cccc([N+](=O)[O-])c1	none
Cc1cc(C(=O)OCC(=O)Nc2c(F)cccc2F)c(C)n1-c1ccccc1	JMJD2A Tudor 20µM, HP1b binding inh inconclusive, BAZ2B inh inconclusive
COc1cc(OC)c2c(C)cc(=O)oc2c1C(CCN1CCN(c2ccccc2)CC1)c1ccc2c(c1)OCO2 (stereo unspecified)	JMJD2A Tudor 28.2µM, HP1b binding inh inconclusive, BAZ2B inh 25.1µM (no result: L3MBTL1 inh)
C=CCn1c(C)cc(-c2csc(NC)n2)c1C	JMJD2A Tudor 39.8µM, HP1b binding inh inconclusive, G9a block 8.91µM, L3MBTL1 inh inconclusive, Sfp inh 25.1µM (no result: BAZ2B inh)
COC(=O)c1nc(N)sc1-c1ccc(OC)cc1	none
COc1ccccc1NC(=O)CSc1nnc(Cc2cccn2C)n1CCc1ccccc1	JMJD2A Tudor inconclusive, G9a block inconclusive, BAZ2B inh 50µM
Cc1c(C(=O)Nc2ccccc2F)sc2ncnc(N(C)C3CCCCC3)c12	JMJD2A Tudor inconclusive (no result: L3MBTL1 inh, Sfp inh)
Clc1cccc(-n2cc(-c3ccccc3)c3c(N4CCCCC4)ncnc32)c1	none (no result: L3MBTL1 inh, Sfp inh)
C#CCOCCOCCOCCNc1nc(N2CCN(C(=O)[C@H]([C@@H](C)CC)n3cc(CCCCN)nn3)CC2)nc(N2CCN(C(=O)[C@H](C)n3cc(CCC(=O)O)nn3)CC2)n1	G9a block 79µM, Sfp inh inconclusive, BAZ2B inh inconclusive
CCCN1CCN(CC(=O)Nc2nncs2)CC1	none (no result: L3MBTL1 inh)
CCOc1ccc2oc(C(=O)N(CC)CC(=O)Nc3c(F)cccc3F)c(C)c2c1	G9a block inconclusive, BAZ2B inh inconclusive (no result: Sfp inh)
COc1cc(N=Nc2ccccc2C(=O)O)ccc1O	G9a block 50.1µM, L3MBTL1 inh inconclusive
CCOC(=O)c1c(C)[nH]c(C)c1C(=O)COC(=O)C1CCCN1S(=O)(=O)c1ccccc1F (stereo unspecified)	G9a block 50µM, BAZ2B inh inconclusive
CCOc1cc(C(=S)N2CCOCC2)ccc1OS(=O)(=O)c1ccc(C)cc1	G9a block 35µM
COc1cc(/C=C2/SC(=S)N(CC3CCCO3)C2=O)ccc1O (stereo unspecified)	JMJD2A Tudor inconclusive, HP1b binding inh 45µM, G9a block 28µM, Sfp inh inconclusive, BAZ2B inh 45µM
Oc1cccc(/C=N/c2c(-c3ccco3)nc3ccccn23)c1	JMJD2A Tudor inconclusive, HP1b binding inh inconclusive, G9a block 50µM, L3MBTL1 inh inconclusive, Sfp inh inconclusive, BAZ2B inh 56µM
Cc1ccccc1NC(=O)c1cccc(NC(=O)c2c(C(=O)O)cccc2[N+](=O)[O-])c1	none (no result: G9a block, L3MBTL1 inh, Sfp inh, BAZ2B inh)
COc1cccc(NC(=O)CCNC(=O)Cn2ccc3ccccc3c2=O)c1	none (no result: L3MBTL1 inh)
Oc1ccc2ccccc2c1/C=N/c1nc2c(s1)CCCC2	JMJD2A Tudor 50µM, HP1b binding inh inconclusive, G9a block 1.4µM (no result: L3MBTL1 inh)
CCCc1cc(=O)[nH]c(SCc2ccc(Cl)cc2)n1	none (no result: L3MBTL1 inh)
Cc1ccc(NC(=S)N/N=C/c2ccc([N+](=O)[O-])s2)cc1	JMJD2A Tudor 40µM, HP1b binding inh inconclusive, G9a block 40µM, L3MBTL1 inh inconclusive, BAZ2B inh 14µM
COc1ccc(NC(=S)N/N=C/c2cccn2Cc2ccccc2F)cc1	G9a block inconclusive (no result: L3MBTL1 inh)
COc1ccc(CCNC(=O)CCCn2c(=O)c3ccccc3n(Cc3ccccc3C#N)c2=O)cc1OC	none (no result: L3MBTL1 inh, Sfp inh)
CSc1n[nH]c2nc3c(c(=O)n12)C1(CCCCC1)Cc1ccccc1-3	Sfp inh 17.8µM (no result: G9a block)
Cn1c(-c2ccc(=O)[nH]c2)nc2ccccc21	Sfp inh 18µM (no result: G9a block)
CCOC(=O)CSc1ccc(S(=O)(=O)N(C)C2CCCCC2)cc1[N+](=O)[O-]	JMJD2A Tudor 56µM, G9a block inconclusive, BAZ2B inh inconclusive (no result: L3MBTL1 inh)
Cc1ccc(S(=O)(=O)Nc2ccc3nc(C)sc3c2)cc1	none
COc1ccc(CN(CCc2ccccc2)Cc2ccccc2)cc1OC	JMJD2A Tudor 10µM, HP1b binding inh inconclusive, G9a block inconclusive, BAZ2B inh 79µM
